This is one part of a sample in which hits are shown more often than they occur.
fixLJ activator: activators of Burkholderia fixLJ two-component system, primary screen, B. multivorans, GFP reporter; B. multivorans fixK-promoter GFP reporter, 18 h; stronger effect = higher value; z-score (concentration not given with the values); actives 0.3% (n = 29,000); AID 1918990, 2023;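 active = replicate mean overnight rise in green fluorescent reporter signal, 3 or more SD over negative controls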
Numbers without * were called inactive; ! = not confirmed by another sample.

SMILES | fixLJ activator
CC(=O)N1CCc2cc(Br)cc(S(=O)(=O)N3CCN(c4cccc(C(F)(F)F)c4)CC3)c21 | 3.26*
COc1ccc(CCN(CC2CCCO2)C(=O)c2nsnc2C)cc1 (centres undefined) | 0.49
O=C(Cn1ncc2c3ccccc3n(Cc3ccccc3F)c2c1=O)N1CCCCCC1 | -0.94
Cc1cc(C)c(C#N)c(N2CCC3(CCC(=O)N(CC4CCCO4)C3)CC2)n1 (centres undefined) | -0.15
CCc1ccc2occ(CC(=O)Nc3ccc(C)c(C)c3)c2c1 | 3.44*
NC(CO)C(=O)NNCc1ccc(O)c(O)c1O (centres undefined) | 3.05*!
CO[C@@]12CCC(Oc3ccccn3)CC1N(C(=O)Cn1ccnc1)CC2 (some centres undefined) | -0.14
CC(C)c1ccc(/C=C(\C#N)c2nc(-c3ccc(O)cc3)cs2)cc1 | 8.4*
O=C(Cn1ncc2c3ccccc3n(Cc3cccc(Cl)c3)c2c1=O)NCc1cccs1 | 10.7*
CC(CCc1ccccc1)NC(=O)Cn1ncc2c3ccccc3n(Cc3cccc(Cl)c3)c2c1=O (centres undefined) | 25.8*
Cc1cnc(-n2cnnc2)c(-c2ccccc2C(=O)N(C(C)C)C(C)C)c1 | -0.99
Cc1c(CN2CCCn3nc(C(C)O)cc3C2)[nH]c2ccc(Cl)cc12 (centres undefined) | -1.6
CCN1CC2(CCC1=O)CCN(C(=O)Nc1cc(C)ccc1OC)CC2 | -0.52
CCc1ccc2occ(CC(=O)Nc3nnc(SC)s3)c2c1 | -0.26
Cc1ccc(C(=O)N2CCC(C(=O)NC(CO)CC3CCCCC3)CC2)cc1 (centres undefined) | -1.03
COc1ccc(/C=C(/C#N)c2nc(-c3ccc(Br)cc3)cs2)cc1 | -1.18
COc1ccccc1CNC(=O)CCc1c(C)c2cc3c(C)c(C)oc3cc2oc1=O | 3.47*
CC(=O)c1cccc(NC(=O)Cn2cnc3c2c(=O)n(C)c(=O)n3C)c1 | -2.51
O=C(Nc1cccc2cccnc12)c1ccccc1[N+](=O)[O-] | -1.96
CCOc1ccc(C(=O)N(CCO)Cc2cncn2C)cc1OCC | 0.48
CCOc1ccc(OCC)c(S(=O)(=O)N2CCN(c3cccc(C)c3C)CC2)c1 | 3.43*
O=c1oc2ccc3ccccc3c2cc1-c1nnc(Nc2ccccc2F)s1 | 0.59
CNCC(=O)N1CCC2(CC1)OCCc1c2[nH]c2ccccc12 | 1.18
O=C(O)c1ccc(NCc2nc3ccccc3n2CCOc2ccccc2Cl)cc1 | 0.09
CC(CCNC(=O)c1cc(-c2ccsc2)n[nH]1)n1ccnc1 (centres undefined) | -0.32
SMILES | fixLJ activator
O=C(Cn1ncc2c3ccccc3n(Cc3ccc(F)cc3)c2c1=O)NC1CCCCCC1 | -2.36
Cc1cc(C)n(CCCNC(=O)c2cccc(-c3cnc(=O)[nH]c3)c2)n1 | 0.72
CCOc1ccc2cc(-c3nnc(Nc4ccc(C)cc4)s3)c(=O)oc2c1 | -0.47
COc1cc(NC(=O)c2cc(-c3ccc4c(c3)OCO4)on2)cc(OC)c1OC | 3.73*
COC(=O)Cc1c(C)c2ccc3c(c2oc1=O)CN(Cc1ccc(C)cc1)CO3 | 1.35
Cc1ccc(CN2COc3ccc4c(-c5ccccc5)cc(=O)oc4c3C2)cc1 | -0.47
Brc1ccc(-n2nc(-c3ccccc3)c3cnc4cc5c(cc4c32)OCO5)cc1 | 1
Cc1ccc(NC(=O)c2oc3ccccc3c2NC(=O)Cc2ccccc2)cc1 | -0.81
Cc1ccc(C)c(N2CCN(C3=C(c4ccccc4)C(=O)c4ccccc43)CC2)c1 | 0.03
COc1ccc(-c2ccccc2)cc1N1C(=O)C2CC1CN2c1cccc(C#N)n1 (centres undefined) | -1.57
Cc1noc(C)c1CN1C(=O)C2CCC1CN(c1ncnc3[nH]ccc13)C2 (centres undefined) | -0.26
COc1cc(C(=O)Nc2cc(C)c3nc(N)sc3c2)ccn1 | -1.62
O=C(Cn1ncc2c3ccccc3n(Cc3cccc(Cl)c3)c2c1=O)N1CCCCCC1 | 8.65*
O=C(c1ccc[nH]1)N1CCCC(c2nccn2Cc2ccncc2)C1 (centres undefined) | 1.13
Cc1ncn(CCNC(=O)N2CCN(c3ncnc4ccccc34)CC2)c1C | 1.75
COC(=O)c1ccc(NC(=O)CN(CCc2ccccc2)S(=O)(=O)c2ccc(OC)cc2)cc1 | 3
CC1Oc2cc(NC(=O)NCc3ccc(C(=O)N(C)C)o3)ccc2N(C)C1=O (centres undefined) | 0.48
COc1ccccc1C(=O)Nc1ccc(OCc2cc(=O)n3cc(C)sc3n2)cc1 | 0.27
Cc1cn2c(=O)cc(COc3ccc(NC(=O)c4ccccc4C)cc3)nc2s1 | 3.44*
COC(=O)CNC(=O)CC1C(=O)NCCN1Cc1cccc2ccccc12 (centres undefined) | 0.52
O=C(CN(CCc1ccccc1)S(=O)(=O)c1ccc(Br)cc1)NCc1ccc(Cl)cc1 | 0.62
COc1ccccc1NC(=O)c1sc(-c2ccc(Cl)cc2)cc1N | 4.15*
Cc1ccc(C)c(Cn2c3ccccc3c3cnn(CC(=O)NCCC4=CCCCC4)c(=O)c32)c1 | -0.36
COc1ccc(NC(=O)c2cc(-c3ccc4c(c3)OCO4)on2)c(OC)c1 | -0.07
COc1ccc(-c2cc(C(F)(F)F)n3ncc(-c4ccccc4)c3n2)cc1 | 3.29*
SMILES | fixLJ activator
CCS(=O)(=O)CCNC(=O)N(CCc1ccccc1)C1CCN(C)CC1 | 0.35
COc1ccc(NCc2nc3ccccc3n2CCOc2ccccc2C)cc1 | 1
O=C(NCc1cccc(Cl)c1)c1ccc2c(Cl)c3c(nc2c1)CCCC3 | 0.43
Cc1cc2c(c3oc(=O)c4ccccc4c13)CN(Cc1ccc(F)cc1)CO2 | 5.29*
Cc1nc(N(C)C)ncc1C(=O)N1CC(O)C(Cc2ccnc3ccccc23)C1 (centres undefined) | -0.99
CCC(c1nc(CC(N)=O)nn1-c1ccccc1C)N1CCCC1 (centres undefined) | 0.04
CNc1ncccc1C(=O)N1CCC2(CC1)OCCc1sc(C(=O)O)cc12 | -0.87
CCc1nn(C)c(NC(=O)NC2CCN(c3ccc(F)cc3)CC2)c1C | -0.49
Cn1ncnc1CCn1cc(-c2ccccc2Cn2cccn2)nn1 | -2.03
Cc1cc(CC2COCC2NC(=O)C2CCN(C3CCCC3)CC2)on1 (centres undefined) | -1.1
Cc1csc2nc(COc3cccc(NC(=O)c4ccccc4F)c3)cc(=O)n12 | 3.03*
CC(CCc1ccccc1)NC(=O)Cn1ncc2c3ccccc3n(Cc3ccccc3)c2c1=O (centres undefined) | -2.66
COc1cc(C(=O)N2CCCN(C(=O)CCn3cccn3)CC2)ccn1 | -1.32
COc1ccccc1C(=O)Nc1cccc(OCc2cc(=O)n3c(C)csc3n2)c1 | -1.6
CN1CCOC2(CCN(C(=O)c3cnc4ccccc4c3)CC2)CC1=O | 0.2
Cc1cc(NC(=O)C2CCCN(S(=O)(=O)c3ccc(Br)s3)C2)ccc1Br (centres undefined) | -1.05
Cc1cccc(NC(=O)CCS(=O)(=O)c2cc(Br)cc3c2N(C(=O)C2CC2)CC3)c1C | 0.77
CN(C)CC(=O)Nc1ccc(NC(=O)Cc2c(F)cc(F)cc2F)cc1 | -1.03
COC(=O)N1CCCC(c2nnc(CN3CCCCC3)n2C)C1 (centres undefined) | -0.72
CCCCN(CC)CCCNC(=O)Cn1ncc2c3ccccc3n(Cc3ccccc3F)c2c1=O | -1.62

Screening data as filed in PubChem BioAssay.
